Among the data in PubChem BioAssay (EPA / NIEHS) are outcome and AC50 values, retold here.

In experiment [1] the target is human Retinoic Acid Receptor beta (RARb), RARB (gene 5915) (UniProt P10826). The experiment in a line: ATG_RARb_TRANS: Attagene TRANS-FACTORIAL HepG2 Assay for human Retinoic Acid Receptor beta (AID 2283004). The procedure, abridged:
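Induction of reporter mRNA from a chimeric RARb-Gal4 construct was measured by RT-PCR, FAM labelling, HpaI digestion and capillary electrophoresis. Measurements followed 24 h compound treatment of transiently transfected human HepG2 liver cells, with DMSO as baseline.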

Experiment [2] has as its target Peroxisome proliferator-activated receptor gamma (Homo sapiens) (UniProt P37231). The experiment is described as follows: ATG_PPARg_TRANS: Attagene TRANS-FACTORIAL HepG2 Assay for human Peroxisome Proliferator-activated Receptor-gamma (PPARg) (AID 2283007). In short, it runs like this:
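Read-out: reporter mRNA induction, detected by fluorescence after RT-PCR and capillary electrophoresis. Transiently transfected human HepG2 liver cells carrying a chimeric NR-Gal4 construct were dosed for 24 h; activity was fitted upward relative to DMSO.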

In experiment [3] the target is Nuclear receptor subfamily 1 group I member 2 (Homo sapiens) (UniProt O75469). The experiment is described as follows: ATG_PXR_TRANS: Attagene TRANS-FACTORIAL HepG2 Assay for human Pregnane X Receptor (PXR) (AID 2283008). In short, it runs like this: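 HepG2 cells transiently transfected with GAL4-UAS reporter units and PXR-Gal4 chimera, exposed 24 h. Reporter mRNA quantified by RT-PCR, fluorescent labelling, HpaI digestion and capillary electrophoresis; gain of signal vs DMSO.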
Nuclear receptor subfamily 1 group I member 2 (Homo sapiens), sequence (O75469 whole entry, looked up, the tested form may be a part): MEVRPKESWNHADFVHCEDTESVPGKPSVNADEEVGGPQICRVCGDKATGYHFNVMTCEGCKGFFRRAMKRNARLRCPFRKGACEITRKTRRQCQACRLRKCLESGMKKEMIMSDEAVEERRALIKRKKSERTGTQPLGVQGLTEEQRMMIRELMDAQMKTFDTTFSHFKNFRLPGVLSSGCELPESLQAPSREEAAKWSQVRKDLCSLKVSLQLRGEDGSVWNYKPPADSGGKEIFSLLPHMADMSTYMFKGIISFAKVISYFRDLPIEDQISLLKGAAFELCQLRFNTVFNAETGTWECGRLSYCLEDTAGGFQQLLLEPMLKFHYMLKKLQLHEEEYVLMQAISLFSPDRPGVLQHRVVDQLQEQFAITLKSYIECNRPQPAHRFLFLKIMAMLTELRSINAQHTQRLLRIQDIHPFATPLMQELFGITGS

In experiment [4] the target is human RAR-related Orphan Receptor gamma (RORg), RORC (gene 6097) (UniProt P51449). The experiment in a line: ATG_RORg_TRANS: Attagene TRANS-FACTORIAL HepG2 Assay for human RAR-related Orphan Receptor gamma (RORg) (AID 2283011). The procedure, abridged: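 Reporter transcripts from a transfected RORg-GAL4 chimera in HepG2 cells were quantified 24 h after dosing by RT-PCR, 6-FAM labelling, HpaI digestion and capillary electrophoresis; increases over DMSO baseline were fitted.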
human RAR-related Orphan Receptor gamma (RORg), RORC (gene 6097), sequence (P51449 whole entry, looked up, the tested form may be a part): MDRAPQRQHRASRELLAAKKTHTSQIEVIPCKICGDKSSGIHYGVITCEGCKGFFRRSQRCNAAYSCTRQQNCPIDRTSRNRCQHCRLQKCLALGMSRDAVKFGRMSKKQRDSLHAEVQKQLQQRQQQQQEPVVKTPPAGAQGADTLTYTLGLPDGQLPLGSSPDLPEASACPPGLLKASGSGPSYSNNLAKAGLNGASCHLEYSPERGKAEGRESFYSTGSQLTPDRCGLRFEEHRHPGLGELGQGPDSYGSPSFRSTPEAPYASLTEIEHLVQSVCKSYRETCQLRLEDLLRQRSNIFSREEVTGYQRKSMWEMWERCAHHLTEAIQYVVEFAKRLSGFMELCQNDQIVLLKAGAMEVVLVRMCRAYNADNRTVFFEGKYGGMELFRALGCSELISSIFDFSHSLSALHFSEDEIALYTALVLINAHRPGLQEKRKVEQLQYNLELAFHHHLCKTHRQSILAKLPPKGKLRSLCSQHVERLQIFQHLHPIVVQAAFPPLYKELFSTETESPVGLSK

Experiment [5] addresses human Retinoid X Receptor beta (RXRb), RXRB (gene 6257) (UniProt P28702). The experiment is described as follows: ATG_RXRb_TRANS: Attagene TRANS-FACTORIAL HepG2 Assay for human Retinoid X Receptor beta (RXRb) (AID 2283013). The procedure, abridged:
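HepG2 cells transiently transfected with multiplexed reporter units driven by GAL4-UAS and exogenous chimeric NR-Gal4 proteins; treated 24 h. Reporter mRNA measured by RT-PCR, 6-FAM labelling and capillary electrophoresis; gain-of-signal fitted versus DMSO baseline.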

Experiment [6] deals with human Thyroid Receptor alpha (THRa1), THRA (gene 7067) (UniProt P10827). The experiment is described as follows: ATG_THRa1_TRANS: Attagene TRANS-FACTORIAL HepG2 Assay for human Thyroid Receptor alpha (THRa1) (AID 2283014). In short, it runs like this:
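Transcripts from GAL4-UAS-driven reporters, measured after 24 h compound exposure by RT-PCR plus capillary electrophoresis of 6-FAM-labeled fragments, were fitted for gain of signal relative to DMSO. Cells: transiently transfected HepG2 expressing NR-Gal4 chimeras.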

In experiment [7] the target is human Vitamin D Receptor (VDR), VDR (gene 7421) (UniProt P11473). The experiment in a line: ATG_VDR_TRANS: Attagene TRANS-FACTORIAL HepG2 Assay for human Vitamin D Receptor (VDR) (AID 2283022). In short, it runs like this: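 Transactivation by an exogenous VDR-Gal4 chimera in transiently transfected HepG2 cells was measured as reporter transcript level 24 hours after chemical treatment. RT-PCR products were analysed by capillary electrophoresis and fitted in the positive direction relative to DMSO.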
human Vitamin D Receptor (VDR), VDR (gene 7421), sequence (P11473 whole entry, looked up, the tested form may be a part): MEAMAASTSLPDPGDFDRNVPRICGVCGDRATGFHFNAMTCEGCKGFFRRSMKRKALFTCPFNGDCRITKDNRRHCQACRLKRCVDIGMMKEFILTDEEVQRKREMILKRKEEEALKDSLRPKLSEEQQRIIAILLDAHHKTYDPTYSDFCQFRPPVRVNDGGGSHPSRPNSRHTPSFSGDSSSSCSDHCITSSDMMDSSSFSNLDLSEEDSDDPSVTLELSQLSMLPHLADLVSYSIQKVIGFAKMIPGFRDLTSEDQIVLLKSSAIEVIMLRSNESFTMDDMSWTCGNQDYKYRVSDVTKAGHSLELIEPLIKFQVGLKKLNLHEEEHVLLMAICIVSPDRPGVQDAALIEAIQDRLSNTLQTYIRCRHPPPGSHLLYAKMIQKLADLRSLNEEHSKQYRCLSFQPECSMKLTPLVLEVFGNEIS

Experiment [8] concerns the target Retinoic acid receptor alpha (Homo sapiens) (UniProt P10276). The experiment in a line: ATG_RARa_TRANS: Attagene TRANS-FACTORIAL HepG2 Assay for human Retinoic Acid Receptor alpha (RARa) (AID 2283005). In short, it runs like this:
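HepG2 transiently transfected with multiplex GAL4-UAS reporter units including a human RARa–GAL4 chimera; 24 h compound exposure. Reporter mRNA quantified by RT-PCR, 6-FAM labeling and capillary electrophoresis; gain of signal versus DMSO.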

The target in experiment [9] is human Retinoic Acid Receptor gamma (RARg), RARG (gene 5916) (UniProt P13631). The experiment in a line: ATG_RARg_TRANS: Attagene TRANS-FACTORIAL HepG2 Assay for human Retinoic Acid Receptor gamma (RARg) (AID 2283009). In short, it runs like this: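 HepG2 cells transiently transfected with multiplexed reporter units expressing chimeric RARg-GAL4 and GAL4-UAS-driven reporters; 24 h compound exposure. Reporter mRNA quantified by RT-PCR with fluorescent labelling and capillary electrophoresis; gain-of-signal fitted relative to DMSO baseline.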
human Retinoic Acid Receptor gamma (RARg), RARG (gene 5916), sequence (P13631 whole entry, looked up, the tested form may be a part): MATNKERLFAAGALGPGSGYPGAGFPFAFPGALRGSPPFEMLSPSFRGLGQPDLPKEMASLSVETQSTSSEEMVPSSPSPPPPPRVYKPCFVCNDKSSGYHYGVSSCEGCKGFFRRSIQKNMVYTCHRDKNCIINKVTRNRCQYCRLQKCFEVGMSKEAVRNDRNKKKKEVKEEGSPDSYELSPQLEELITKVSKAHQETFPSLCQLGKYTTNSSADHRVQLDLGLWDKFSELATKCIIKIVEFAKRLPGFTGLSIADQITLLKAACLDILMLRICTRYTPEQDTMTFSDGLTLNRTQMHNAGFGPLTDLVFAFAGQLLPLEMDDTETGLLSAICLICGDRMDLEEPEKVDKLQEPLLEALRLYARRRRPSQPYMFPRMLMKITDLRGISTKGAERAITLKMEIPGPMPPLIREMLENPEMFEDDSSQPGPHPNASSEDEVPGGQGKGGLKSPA

The target of experiment [10] is Retinoic acid receptor RXR-alpha (Homo sapiens) (UniProt P19793). The experiment is described as follows: ATG_RXRa_TRANS: Attagene TRANS-FACTORIAL HepG2 Assay for human Retinoid X Receptor alpha (RXRa) (AID 2283012). The procedure, abridged:
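HepG2 cells transiently transfected with multiplexed GAL4-UAS reporter units and chimeric NR-GAL4 fusions, dosed 24 h. Reporter mRNA measured by RT-PCR, FAM labelling, HpaI digestion and capillary electrophoresis; gain-of-signal fitted relative to DMSO baseline.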

The target of experiment [11] is human RAR-related Orphan Receptor beta (RORb), RORB (gene 6096) (UniProt Q92753). The experiment is described as follows: ATG_RORb_TRANS: Attagene TRANS-FACTORIAL HepG2 Assay for human RAR-related Orphan Receptor beta (RORb) (AID 2283010). The procedure, abridged: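 HepG2 cells were transiently transfected with multiplexed GAL4-UAS reporter units expressing chimeric nuclear receptor–GAL4 proteins, then dosed for 24 h. Reporter mRNA was quantified by RT-PCR with fluorescent labelling and capillary electrophoresis; gain of signal was fitted relative to DMSO.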
human RAR-related Orphan Receptor beta (RORb), RORB (gene 6096), sequence (Q92753 whole entry, looked up, the tested form may be a part): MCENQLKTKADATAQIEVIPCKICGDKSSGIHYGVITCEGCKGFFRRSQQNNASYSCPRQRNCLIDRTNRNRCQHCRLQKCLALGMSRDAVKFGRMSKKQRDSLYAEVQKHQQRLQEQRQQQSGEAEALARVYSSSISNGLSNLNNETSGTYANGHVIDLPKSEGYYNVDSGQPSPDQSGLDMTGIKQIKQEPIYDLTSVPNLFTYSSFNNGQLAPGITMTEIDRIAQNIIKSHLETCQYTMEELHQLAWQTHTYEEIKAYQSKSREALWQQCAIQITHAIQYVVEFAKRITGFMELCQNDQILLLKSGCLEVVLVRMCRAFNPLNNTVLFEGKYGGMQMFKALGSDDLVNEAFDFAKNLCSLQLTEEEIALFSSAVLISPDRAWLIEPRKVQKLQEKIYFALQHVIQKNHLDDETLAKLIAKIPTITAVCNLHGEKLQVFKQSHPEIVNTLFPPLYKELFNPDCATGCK

SMILES strings stand for the structures. Results filed as inconclusive are left out. Active and inactive are the calls of the source. The calls were made as follows: active = hit-call score of the fitted dose curve at least 0.9, where 1 is the maximum; inconclusive = response in the unintended direction; inactive = score below 0.9.

human Thyroid Receptor alpha (THRa1), THRA (gene 7067), sequence (P10827 whole entry, looked up, the tested form may be a part): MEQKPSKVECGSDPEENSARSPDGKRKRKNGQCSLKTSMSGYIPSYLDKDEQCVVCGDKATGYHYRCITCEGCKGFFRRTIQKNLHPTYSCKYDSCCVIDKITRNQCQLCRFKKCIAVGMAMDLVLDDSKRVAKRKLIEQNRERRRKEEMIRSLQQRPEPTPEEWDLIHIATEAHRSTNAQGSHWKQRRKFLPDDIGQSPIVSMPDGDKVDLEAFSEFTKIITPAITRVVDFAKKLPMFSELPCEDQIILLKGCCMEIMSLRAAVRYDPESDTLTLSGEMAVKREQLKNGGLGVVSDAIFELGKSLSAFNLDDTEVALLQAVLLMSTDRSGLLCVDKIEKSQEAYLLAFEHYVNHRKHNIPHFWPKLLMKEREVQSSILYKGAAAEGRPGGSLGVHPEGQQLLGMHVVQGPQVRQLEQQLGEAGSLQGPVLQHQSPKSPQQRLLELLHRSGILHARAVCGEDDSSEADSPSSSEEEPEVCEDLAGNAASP
Retinoic acid receptor alpha (Homo sapiens), sequence (P10276 whole entry, looked up, the tested form may be a part): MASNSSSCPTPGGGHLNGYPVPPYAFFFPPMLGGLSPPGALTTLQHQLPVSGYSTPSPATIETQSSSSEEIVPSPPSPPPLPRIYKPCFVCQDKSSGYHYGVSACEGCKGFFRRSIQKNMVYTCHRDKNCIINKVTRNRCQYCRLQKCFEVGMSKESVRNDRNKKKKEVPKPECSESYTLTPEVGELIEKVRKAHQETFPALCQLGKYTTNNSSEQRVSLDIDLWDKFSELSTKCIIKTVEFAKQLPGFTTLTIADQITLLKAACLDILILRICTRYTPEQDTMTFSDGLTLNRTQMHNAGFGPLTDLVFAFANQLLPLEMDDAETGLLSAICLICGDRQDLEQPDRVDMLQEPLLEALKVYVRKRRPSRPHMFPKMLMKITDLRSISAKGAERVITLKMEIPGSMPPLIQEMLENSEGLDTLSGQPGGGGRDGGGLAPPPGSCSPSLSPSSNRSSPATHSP
human Retinoid X Receptor beta (RXRb), RXRB (gene 6257), sequence (P28702 whole entry, looked up, the tested form may be a part): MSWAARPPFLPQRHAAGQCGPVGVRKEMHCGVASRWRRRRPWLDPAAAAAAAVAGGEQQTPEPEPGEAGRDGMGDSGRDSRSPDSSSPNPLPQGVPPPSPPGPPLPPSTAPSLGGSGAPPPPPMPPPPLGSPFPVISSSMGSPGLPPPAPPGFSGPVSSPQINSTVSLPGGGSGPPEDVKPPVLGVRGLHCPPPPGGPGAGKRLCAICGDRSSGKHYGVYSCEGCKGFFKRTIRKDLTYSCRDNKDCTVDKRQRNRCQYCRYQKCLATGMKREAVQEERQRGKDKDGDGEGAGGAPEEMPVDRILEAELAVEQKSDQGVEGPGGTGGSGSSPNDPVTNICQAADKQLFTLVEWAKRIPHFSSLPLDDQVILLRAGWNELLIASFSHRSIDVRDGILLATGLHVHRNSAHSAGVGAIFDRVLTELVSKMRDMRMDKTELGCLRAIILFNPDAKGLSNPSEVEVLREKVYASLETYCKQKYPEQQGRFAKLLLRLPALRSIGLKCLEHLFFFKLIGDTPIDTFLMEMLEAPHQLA
Peroxisome proliferator-activated receptor gamma (Homo sapiens), sequence (P37231 whole entry, looked up, the tested form may be a part): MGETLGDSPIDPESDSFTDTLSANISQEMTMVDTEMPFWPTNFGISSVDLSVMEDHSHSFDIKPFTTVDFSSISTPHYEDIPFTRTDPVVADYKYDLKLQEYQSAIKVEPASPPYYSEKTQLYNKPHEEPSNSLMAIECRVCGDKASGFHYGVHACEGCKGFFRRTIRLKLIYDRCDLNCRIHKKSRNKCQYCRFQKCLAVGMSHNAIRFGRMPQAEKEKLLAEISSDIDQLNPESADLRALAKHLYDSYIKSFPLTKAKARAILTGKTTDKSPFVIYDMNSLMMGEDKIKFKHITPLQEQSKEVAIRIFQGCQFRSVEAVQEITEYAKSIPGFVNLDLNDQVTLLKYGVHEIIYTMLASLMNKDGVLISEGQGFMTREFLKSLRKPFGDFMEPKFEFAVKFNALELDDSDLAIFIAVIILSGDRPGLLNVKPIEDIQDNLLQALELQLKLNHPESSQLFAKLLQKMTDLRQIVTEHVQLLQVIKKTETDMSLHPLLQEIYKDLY
human Retinoic Acid Receptor beta (RARb), RARB (gene 5915), sequence (P10826 whole entry, looked up, the tested form may be a part): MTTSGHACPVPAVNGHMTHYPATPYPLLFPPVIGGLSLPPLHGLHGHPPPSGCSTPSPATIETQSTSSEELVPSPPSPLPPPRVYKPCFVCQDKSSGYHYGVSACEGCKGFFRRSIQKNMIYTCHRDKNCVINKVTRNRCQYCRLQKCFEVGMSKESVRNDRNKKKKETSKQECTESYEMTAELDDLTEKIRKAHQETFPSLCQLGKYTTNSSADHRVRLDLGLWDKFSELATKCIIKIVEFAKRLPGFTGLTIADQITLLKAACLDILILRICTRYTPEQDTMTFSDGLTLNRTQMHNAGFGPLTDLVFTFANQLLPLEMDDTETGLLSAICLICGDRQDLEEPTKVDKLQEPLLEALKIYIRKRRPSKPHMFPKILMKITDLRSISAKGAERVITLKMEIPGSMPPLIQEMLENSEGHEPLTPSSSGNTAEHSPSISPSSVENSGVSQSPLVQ

With `O=C=Nc1ccc(Cl)cc1`, the compound was called inactive in [1], in experiment [2], in experiment [3], in experiment [4], in experiment [5] and in experiment [6]. For the same compound, the result in experiment [7] was inactive.
`CC(C)[C@@H](Nc1ccc(C(F)(F)F)cc1Cl)C(=O)OC(C#N)c1cccc(Oc2ccccc2)c1` (some centres not stated): the call in [1], in [8], in [9] and in [7] was inactive. Also, the AC50 in experiment [2] was 5.11 µM (active); in [3], 0.51 µM (active).
For the compound `Cc1cccc(C)c1NC(=O)CN1CCCC1=O`, the compound was classed as inactive in experiment [1], in experiment [2], in [3] and in [10].
On to `N#Cc1ccccc1N`, for which the outcome in experiment [1], in experiment [8], in experiment [3], in [11], in experiment [4] and in experiment [6] was inactive. For the same compound, the call in [7] was inactive.
On to `CC(C)[N+](=O)[O-]`, for which the compound was called inactive in experiment [1], in [8], in [2], in experiment [3], in [11] and in experiment [4]. Further, in experiment [6], the call was inactive.
On to `C[C@@H]1O[C@@H](O[C@H]2C[C@@H](O)[C@]3(CO)[C@H]4[C@H](O)C[C@]5(C)[C@@H](C6=CC(=O)OC6)CC[C@]5(O)[C@@H]4CC[C@]3(O)C2)[C@H](O)[C@H](O)[C@H]1O`, for which the compound was called inactive in [1], in experiment [8], in experiment [9], in experiment [11], in experiment [4] and in [10]. The call in experiment [6] was inactive. Further, the AC50 in experiment [2] was 0.131 µM (active).
For the compound `CCOc1ccc(N)cc1`, the compound was classed as inactive in [1], in experiment [6] and in experiment [7].
As for `NC(=O)c1ccc(N)nc1`, the call in experiment [1], in [8], in experiment [3], in experiment [9], in experiment [11] and in experiment [4] was inactive. The compound was called inactive in experiment [10] and in experiment [6].
Turning to `Clc1cc(C(Cl)(Cl)Cl)cnc1Cl`, the outcome in experiment [1], in [2], in experiment [3] and in experiment [11] was inactive.
On to `CC(C)(C1CCC(O)CC1)C1CCC(O)CC1` (configuration not stated), for which the outcome in [1], in [3], in experiment [10], in [5] and in experiment [7] was inactive.
Consider `COc1nn(C(=O)NS(=O)(=O)c2ccccc2OC(F)(F)F)c(=O)n1C`, for which the compound was classed as inactive in experiment [1], in [2], in experiment [3] and in experiment [10].
With `Cc1cc(Cl)ccc1OCCCC(=O)O`, the compound was called inactive in experiment [1], in experiment [8], in experiment [9], in experiment [4], in [10] and in [6]. The call in [7] was inactive. In addition, the AC50 in experiment [2] was 61.5 µM (active); in [5] it was 27.7 µM (active).
Consider `C=CC(F)(C(F)(F)F)C(F)(F)C(F)(F)F` (configuration not stated), for which the result in experiment [1], in [8], in [2], in [9], in experiment [10] and in experiment [5] was inactive. Moreover, the outcome in experiment [7] was inactive.
With `Cl[C@H]1OCCO[C@@H]1Cl`, the outcome in [1], in [2], in [3], in [9], in experiment [11] and in experiment [4] was inactive. For the same compound, the compound was classed as inactive in experiment [10], in [5] and in experiment [6].
In the case of `C1CCC(C2CCCCC2)CC1`, the compound was called inactive in experiment [1], in experiment [3], in experiment [11], in [4], in experiment [10] and in [6]. The outcome in experiment [7] was inactive. Moreover, the AC50 in [5] was 66.1 µM (active).
For the compound `BrCCCCBr`, the outcome in [1], in experiment [2], in [4], in experiment [5] and in experiment [6] was inactive.
As to `O=C(Cl)OCCOCCOC(=O)Cl`, the call in experiment [1], in experiment [2], in experiment [3], in experiment [11], in [5] and in experiment [6] was inactive.

In general, AC50 refers to the midpoint of the concentration-response curve, whichever way the signal moves.
